Measured values published in paper PMC9574860, “Chemical Toolkit for PARK7: Potent, Selective, and High-Throughput” (Journal of Medicinal Chemistry, 2022).
Out of some 7,900 compounds screened, about 400 (5.1%) showed an effect of 50% or more. Shown is part of a subset that was picked to be rich in strong results.

What follows are molecules tested against Parkinson's disease protein 7 (PARK7/DJ1) (human, UniProt Q99497) (assay: primary screen, percent inhibition; read as competition with a fluorescent probe by fluorescence polarization; higher = more effect of the substance). Settings: 100 µM.
Sequence of Parkinson's disease protein 7 (PARK7/DJ1) (Q99497 whole entry, looked up, the tested form may be a part): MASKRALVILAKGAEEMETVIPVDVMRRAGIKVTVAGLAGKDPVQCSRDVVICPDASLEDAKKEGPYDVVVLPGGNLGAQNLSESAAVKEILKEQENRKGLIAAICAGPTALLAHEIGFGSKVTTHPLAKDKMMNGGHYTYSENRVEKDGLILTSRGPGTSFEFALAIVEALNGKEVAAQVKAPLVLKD
Outline: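 Fluorescence-polarization probe displacement (JYQ-107, 20 nM final, 2 h) after 2 h preincubation of PARK7 (0.2 μM final) with each fragment at 100 μM final. Read-out ex/em 480/520 nm; remaining activity derived from FP signal loss relative to reference controls.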

SMILES	Inhibition %
Cc1ccc(C)c(S(=O)(=O)n2nc(C)cc2C)c1	1.62%
CN(C)C(=O)c1cccc(NC(=O)CCl)c1	12.2%
COc1ccc(S(=O)(=O)F)cc1C(=O)O	20.2%
O=c1[nH]c(S)nc2[nH]ncc12	4.43%
O=C1CC2(CCCC2)N1	4.3%
Cc1ccc(F)c(OS(=O)(=O)c2cn[nH]c2C)c1	11.7%
Cc1cc(C)nc(S)n1	17.2%
Cc1cc(C#N)cc(C(=O)O)n1	4.24%
CN(Cc1ccccc1)C(=O)C=CC(=O)O	23.5%
COc1ccccc1-c1nnc(-c2ccc(S(=O)(=O)F)cc2)o1	9.83%
C=CC(=O)NC(C)c1c(C)nn(CC(F)(F)F)c1C (stereo not drawn)	4.48%
C=CC(=O)NCc1cccc(C(=O)NC(C)(C)C)c1	9.53%
Cc1ccc(NC(=O)CN2CCSC2=O)cc1C	1.36%
C=CC(=O)N1CCCC(c2ccc(F)c(F)c2)C1 (stereo not drawn)	9.29%
O=C(C1CCOCC1)N1CCCCC1CCS(=O)(=O)F (stereo not drawn)	82.4%
N#CN(CC(=O)N1CCNC1=O)c1ccccc1	3.42%
CCCC(=O)Nc1ccc(C(=O)CCl)cc1	5.21%
Cc1nccc(NS(=O)(=O)c2ccc(S(=O)(=O)F)cc2)n1	57.9%
CC(=O)Nc1ccc(OC(=O)N(C)C)cc1	10.8%
CN(CCOc1ccccc1F)C(=O)CCl	94.1%
C#Cc1ccc(C=C(C#N)C(=O)Nc2ccncc2)cc1	73.3%
OB(O)C1CCN(Cc2cc(-c3ccccn3)n[nH]2)C1 (stereo not drawn)	29.8%
O=S1(=O)C=CC(O)C1 (stereo not drawn)	4.75%
C=CC(=O)NCC1CCCc2sc(C)nc21 (stereo not drawn)	5.16%
Cc1nn(S(=O)(=O)c2ccccc2)c(C)c1C	6.77%
O=C(CCl)NCc1ccc(N2CCCC2)cc1	0.611%

SMILES	Inhibition %
Cc1nn(C)c(Cl)c1C=CC(=O)N1CCNC(C)C1.Cl (stereo not drawn)	11%
O=C(CCl)NC(=O)NC12CC3CC(CC(C3)C1)C2	0.699%
C=CC(=O)Nc1ccc2c(c1)CCCO2	7.61%
O=C1OCCC1N1C(=O)c2ccccc2S1(=O)=O (stereo not drawn)	6.02%
O=C(CCl)Nc1ccc(Oc2ccccc2)cc1	84.2%
O=C(CCl)Nc1ccc([N+](=O)[O-])cc1	32.8%
Cc1n[nH]c(C)c1CNc1ccc(Cl)c(C#N)n1	1.98%
O=C(CCl)Nc1cc(Cl)ccc1-n1cncn1	11%
N#CSCc1nc2ccccc2[nH]1	24.5%
CS(=O)(=O)c1ccc(C(=O)CCl)cc1	87.3%
COC(=O)c1cc([N+](=O)[O-])cc(B2OC(C)(C)C(C)(C)O2)c1C	12.9%
CN(Cc1cccs1)C(=O)CCl	36.6%
CCN(c1ccc(C(F)(F)F)c(C#N)n1)C1CCOC1 (stereo not drawn)	8.44%
O=C(CCl)Nc1ccc(F)c(Cl)c1	21.3%
C=CC(=O)NCC1c2ccccc2C(=O)N1C (stereo not drawn)	7.14%
COc1ccc(C=C(C#N)C(N)=O)c(Cl)c1OC	3.63%
O=C(c1ccccc1)N1CCCC(S(=O)(=O)F)C1 (stereo not drawn)	32.4%
O=C(CCl)Nc1cccc(C(=O)O)c1	13.2%
O=C(CN1CCSC1=O)NC1CCN2CCCCC12 (stereo not drawn)	10.2%
O=C(CCl)Nc1cccc(NC(=O)c2ccccc2)c1	7.84%
Cc1ccnc(NS(=O)(=O)c2ccc(S(=O)(=O)F)cc2)n1	36.3%
C=CC(=O)NCCc1cncnc1	10.1%
Nc1cccc(OC2CC(=O)N2)c1 (stereo not drawn)	18.6%
O=C(CCl)Nc1ccc(N2CCCCCC2)cc1	99.5%
Cc1nc(C2CC2)nc(S)c1C(=O)O	51.1%
N#Cc1ccc(NC(=O)CCl)cc1Cl	29.1%

SMILES	Inhibition %
O=C(O)c1cc(S(=O)(=O)F)cs1	90%
Cc1cc(CN(C)c2ccc(C#N)nc2)no1	-2.05%
O=C(CCl)Nc1nncs1	4.4%
O=S(=O)(F)c1cc(Br)ccc1Cl	88.4%
O=C(CCl)Nc1ccc(F)c(F)c1F	32.8%
CC(C)Cn1c(S)nc2ncccc2c1=O	6.75%
N#Cc1cccc(S(=O)(=O)F)c1	97.3%
N#CC(=Cc1cnn(-c2ccccc2)c1)C(=O)O	10.6%
CN(Cc1ccc(Cl)cc1)C(=O)CCl	48.5%
CCN(Cc1ccc(Cl)s1)C(=O)CCl	9.61%
O=C(CCl)NCCOc1ccc(Cl)cc1	20.3%
C=CC(=O)Nc1cn(C)nc1C(C)C	8.9%
O=S(=O)(F)c1ccc(S(=O)(=O)Nc2ccncc2F)cc1	17.6%
CC(C)C1(c2ccccc2)CO1 (stereo not drawn)	4.43%
N#Cc1cn(CCS)c(=O)[nH]c1=O	75.1%
C=CC(=O)N(Cc1ccccc1)c1cnn(C)c1	29.9%
Nc1cc2ccccc2nc1S	52%
Cn1ncc(C(=O)O)c1C#N	13.7%
C=CC(=O)N1CC(Cc2cccc(C)c2)C1	6.59%
COc1ccc(C2CCCN2C(=O)n2ccnc2)cc1 (stereo not drawn)	6.77%
O=C(CCCl)Nc1ccc(S(=O)(=O)N2CCCC2)cc1	3.33%
C=CC(=O)NCC1CCN(c2ccccc2)CC1	3.72%
O=C(O)C1COCCN1C(=O)C=Cc1ccc(Cl)s1 (stereo not drawn)	13.1%
O=C(O)C=CC(=O)Nc1ccc2[nH]ncc2c1	77.7%
C=CC(=O)NC1CCCC1C(=O)NC (stereo not drawn)	9%
O=C(CCl)NC(=O)Nc1ccc2c(c1)OCCCO2	7.15%

SMILES	Inhibition %
C=CC(=O)Nc1ccc(OC)c(F)c1	4.48%
O=C(CCl)Nc1cccnc1N1CCCC1	18.8%
CNC(=O)Nc1ccc(S(=O)(=O)F)cc1	22.2%
O=C(O)CC1(CS)CC1	80.8%
COc1nscc1B1OC(C)(C)C(C)(C)O1	20.8%
Cc1cc(NS(=O)(=O)c2ccc(S(=O)(=O)F)cc2)c[nH]c1=O	92.6%
COc1ccc2nc(C#N)ccc2c1	3.18%
NC(=O)N1CCc2cc(S(=O)(=O)F)ccc21	10.9%
Cc1ccc(C#N)nc1N1CCCOC(C)C1 (stereo not drawn)	42.8%
C=CC(=O)Nc1cccc2c1CN(CC(C)C)C2	8.44%
O=C(Oc1ccccc1)N1CC(O)C1	29%
C=CC(=O)N(C)Cc1cc2ccccc2o1	5.57%
CCc1nc(C)cn1S(=O)(=O)c1cc(Cl)ccc1OC	5.69%
Cc1cc(C)n(CCCNc2ccnc(C#N)c2)n1	3.45%
N#Cc1cccc(NC[C@H]2CCO[C@@H]2c2ccccc2)n1	3%
COC(=O)Nc1ccc(S(=O)(=O)F)cc1[N+](=O)[O-]	101%
CCCn1nc2c(cc1=O)CN(C1CC(C)OC1=O)CC2 (stereo not drawn)	86.8%
C#CCN(c1cnc(C#N)cn1)C1CCCC1	1.73%
O=C(NCCc1ccc(F)cc1)n1ccnc1	12.7%
NC(=O)CCc1ccc(C(=O)CCl)cc1	82.5%
CC(NC(=O)Oc1ccccc1)C(=O)O (stereo not drawn)	10.1%
Cc1cc(F)c(C(=O)CCl)cc1F	5.49%
COc1cccc(CN(C)C(=O)CCl)c1OC	74.5%
Nc1ccc2nc(S)ccc2c1	67.6%
CN(Cc1ccsc1)C(=O)CCl	37.6%
CN(CCc1nccs1)C(=O)c1cccnc1S	5.89%

SMILES	Inhibition %
COc1cc(OC)c(OC)cc1CS	63.9%
Cl.O=S(=O)(F)CCNc1ccc(F)cc1	36.8%
C=CC(=O)NC(NC(=O)C=C)c1ccccc1	11.8%
O=S(=O)(F)c1ccc(S(=O)(=O)Nc2ccncc2)cc1	8.89%
O=S(=O)(F)c1ccc2ccccc2n1	69.3%
C=CC(=O)N1CCCN(C(=O)c2ccco2)CC1	1.97%
COC(=O)c1ccc(S(=O)(=O)F)cc1F	4.21%
Cc1ccc(CN(C)C(=O)Cn2cnc(C#N)n2)c(C)c1	3.86%
C=CS(=O)(=O)c1ccccc1	9.43%
C=CC(=O)N1CC(C)OC2(CCOC(C)C2)C1 (stereo not drawn)	9.19%
CC(C)(C)OC(=O)N1CCC(B2OC(C)(C)C(C)(C)O2)C1 (stereo not drawn)	1.29%
Cc1cc(NS(=O)(=O)C=Cc2ccccc2Cl)n(C)n1	8.51%
C=CC(=O)NC1CCN(c2ncccc2F)C1 (stereo not drawn)	14.9%
C=CC(=O)N(C)C1CCCc2cccnc21 (stereo not drawn)	7.75%
N#Cc1c(N)nc2n1CCS2	4.18%
N#Cc1ccc(N2CCCC(N3CCCCCC3)C2)cn1 (stereo not drawn)	5.26%
CCC1(C)NC(=O)N(NC(=O)CCl)C1=O (stereo not drawn)	9.56%
ClCCCn1cccn1	5.21%
N#CC(=Cc1ccccc1OCC(F)(F)F)C(N)=O	22.7%
Cc1cccc(Oc2ccc(NC(=O)CCl)cc2)c1	81.6%
CC1(C)NC(=O)N(CCS(=O)(=O)F)C1=O	-4.21%
CCc1ccccc1NC(=O)CCl	13.2%
